This note sets out measurements from PubChem BioAssay (NCI).

The panel holds about 83,000 compounds, 20% with a hit somewhere; the sample as a whole holds those more often.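 Treatment: one concentration, 48 hours, 96-well format. Scoring: percent growth, with anything below 10 considered active.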 A number with no mark means an inactive call. Activity calls are given as the source filed them.

This experiment deals with HT29 colon. Briefly: NCI-60 one-dose screen, 48 h (100 = growth as untreated, 0 = no growth, -100 = all killed). Conditions: 10 µM. Here is the method:
Growth inhibition of the HT29 human tumor cell line is measured as a screen for anti-cancer activity. Cells are grown in 96 well plates and exposed to the test compound for 48 hours. Compounds are tested at a single concentration, which is 10^-5 M for most compounds. The reported endpoint is percent growth (GI% or GIPRCNT), where numbers from 0 - 100% represent growth inhibition, and numbers from -100% - 0 represent cell death. For example, a value of 40 represents 60% growth inhibition. A value of 0 means no net growth occurred over the course of the experiment. A value of -40 indicates 40% of cells at the beginning of the experiment died by the end of the experiment. A value of -100 means all cells are dead at the end of the experiment.
NCI-60 Human Tumor Cell Lines Screen was performed using the standard one-dose NCI protocol, which is described in more detail at https://dtp.cancer.gov/discovery_development/nci-60/default.htm.
Compounds with GIPRCNT values below 10 were considered active. Activity score was based on GIPRCNT using the following formula: […]
Score is 0 for GIPRCNT values of 100 or above, 50 for GIPRCNT values of 0, and 100 for GIPRCNT values of -100.
Consider `CCOC(=O)CSc1c([N+](=O)[O-])ncn1C`, for which the growth is 104%. As to `C=C[Si](OC(C)=O)(OC(C)=O)OC(C)=O`, the growth is 101%. Regarding `CCCCCCCCO`, the growth was 111%. Turning to `COc1ccc2c(NCCCCCCCCNc3c4ccccc4nc4cc(OC)ccc34)c3ccccc3nc2c1`, the growth was -100% (active). The figure for `CC1(C)/C(=C\CO)C2CCC1C2` (stereo not given) is 109%.

`O=C(OCC(O)C1OC(c2ccccc2)OC(COC(=O)c2ccccc2)C1O)c1ccccc1` (stereo not given): the growth was 103%. As to `COc1ccc(/C(C#N)=C2C=C/C(=N/O)c3ccccc3\2)cc1`, the growth is -13.3% (active). In the case of `CCc1nn(Cc2ccccc2)c2nc(C)c(CCc3ccccc3)c(Cl)c12`, the growth was 88.6%. The figure for `CCCCCCCO` is 132%. Turning to `CC(=O)OC1CC2C(C)(C)OC3CC(=O)OCC32C2CCC3(C)C(=CCC3c3ccoc3)C12C` (stereo not given), the growth was 102%.

Consider `CC1=CC(C)(C)NC(=S)N1c1ccc(S(=O)(=O)O)c2cccc(S(=O)(=O)O)c12`, for which the growth was 133%.

Turning to `S=C1NCc2cncnc2N1`, the growth is 104%. In the case of `O=C(O)C(Cc1ccccc1)C(=O)O`, the growth is 123%. The figure for `FC(F)(F)c1ccc2c(c1)N(CCCN1CCN(C3CC3)CC1)c1ccccc1S2` is 36.1%; for `S=C1CCCCCN1` it is 108%. The figure for `Cc1ccc(/C=C2\SC(=S)N(c3ccc(F)cc3)C2=O)o1` is 70.6%. Regarding `[O-][N+](=Nc1cccc(Cl)c1)c1cccc(Cl)c1`, the growth was 106%. The same measure for `c1c(-c2cc(C3CC3)[nH]n2)n[nH]c1C1CC1`: 98.7%; for `Nc1ncnc2c1nc(N)n2C1OC(CO)C(O)C1O` (stereo not given): -4.96% (active); for `CCC(C)(O)c1ccc(C)cc1` (stereo not given): 107%.

Regarding `C#CC(C(C)C)N(CCO)CCCC` (stereo not given), the growth was 117%. Take `O=S(=O)(O)c1cc(O)c2c(N=Cc3ccccc3O)c(S(=O)(=O)O)ccc2c1`: the growth was 103%.

With `C=CC[N+](C)(C)C`, the growth is 104%.

As for `Cc1cccc(C(=O)N(C(C)C)C(C)C)c1`, the growth was 92.8%. Take `Cc1c(O)cccc1O`: the growth is 106%. With `O=C(Cc1ccccc1)Cc1ccccc1`, the growth is 108%. For `C=CCNC(=O)c1ccc(OC)cc1`, the growth is 129%.

For `COc1cc(C2c3cc4c(cc3C3OC(=O)C2C3CO)OCO4)cc(OC)c1OC` (stereo not given), the growth was -9.63% (active).

For the compound `O=C(/C=C/C(=O)c1ccccc1)c1ccccc1`, the growth was 100%.

For `CC(C)=CC(=O)OC(=O)C=C(C)C`, the growth was 111%.

In the case of `CC1(C(N)=O)CCC(C(=O)O)C1(C)C` (stereo not given), the growth is 104%. As to `Oc1ccccc1-c1nnco1`, the growth is 97.5%. On to `CCOC(=O)Nc1nn[nH]n1`, for which the growth is 110%. The figure for `COc1ccc(/C=C/c2cccc[n+]2C)cc1` is 88%. On to `OC1OC(COC(c2ccccc2)(c2ccccc2)c2ccccc2)C(O)C(O)C1O` (stereo not given), for which the growth is 110%. The same measure for `Cc1ccccc1C1N=C2Oc3ccccc3C=C2C(=O)N1` (stereo not given): 49.7%. As to `O=C(NCCNC(=O)c1ccc(Cl)cc1Cl)c1ccc(Cl)cc1Cl`, the growth is 118%.

For the compound `Brc1cnc2ccccc2c1`, the growth is 102%. The same measure for `COc1ccc(C(O)c2ccccc2)cc1` (stereo not given): 105%.

`CCOC(=O)c1[nH]c(C)c(C(C)=O)c1C`: the growth is 93%.
